# Measurements reported in PubChem BioAssay (Tox21).
# Where “and” joins values, the source holds several entries; their conditions need not be identical. Equal entries are not always repeated. Records with an inconclusive call do not appear. Where a call stands in place of a potency, no number is given. Some structures have more than one record in an assay (separate samples or runs), and their calls can disagree. Calls of active or inactive are those of the source. Unless noted, calls follow the shape of the dose curve; as a rule, active = well fitted curve in the direction sought with a large enough effect in the repeat runs; inconclusive = weak or mixed curves; inactive = no such curve, though single readings can be large; an effect the other way counts as inactive or inconclusive.
# Assays:
# [1] = qHTS assay to identify aromatase inhibitors - cell viability counter screen (AID 743084);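 also: cells stimulated with testosterone during compound exposure; nearly all actives have a fitted effect of over 55% in size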; also: potency is read from the fitted curve at half-maximal effect
# [2] = molecular target: Aryl hydrocarbon receptor (Homo sapiens) (UniProt P35869); assay: qHTS assay to identify small molecule that activate the aryl hydrocarbon receptor (AhR) signaling pathway (AID 743085); also: nearly all actives have a fitted effect of over 15% in size; also: potency is read from the fitted curve at half-maximal effect;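 as to activation: HG2L7.5c1 human HepG2 liver cells with stably integrated DRE-driven firefly reporter; series mostly up to about 70 µM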
# Aryl hydrocarbon receptor (Homo sapiens), sequence (P35869 whole entry, looked up): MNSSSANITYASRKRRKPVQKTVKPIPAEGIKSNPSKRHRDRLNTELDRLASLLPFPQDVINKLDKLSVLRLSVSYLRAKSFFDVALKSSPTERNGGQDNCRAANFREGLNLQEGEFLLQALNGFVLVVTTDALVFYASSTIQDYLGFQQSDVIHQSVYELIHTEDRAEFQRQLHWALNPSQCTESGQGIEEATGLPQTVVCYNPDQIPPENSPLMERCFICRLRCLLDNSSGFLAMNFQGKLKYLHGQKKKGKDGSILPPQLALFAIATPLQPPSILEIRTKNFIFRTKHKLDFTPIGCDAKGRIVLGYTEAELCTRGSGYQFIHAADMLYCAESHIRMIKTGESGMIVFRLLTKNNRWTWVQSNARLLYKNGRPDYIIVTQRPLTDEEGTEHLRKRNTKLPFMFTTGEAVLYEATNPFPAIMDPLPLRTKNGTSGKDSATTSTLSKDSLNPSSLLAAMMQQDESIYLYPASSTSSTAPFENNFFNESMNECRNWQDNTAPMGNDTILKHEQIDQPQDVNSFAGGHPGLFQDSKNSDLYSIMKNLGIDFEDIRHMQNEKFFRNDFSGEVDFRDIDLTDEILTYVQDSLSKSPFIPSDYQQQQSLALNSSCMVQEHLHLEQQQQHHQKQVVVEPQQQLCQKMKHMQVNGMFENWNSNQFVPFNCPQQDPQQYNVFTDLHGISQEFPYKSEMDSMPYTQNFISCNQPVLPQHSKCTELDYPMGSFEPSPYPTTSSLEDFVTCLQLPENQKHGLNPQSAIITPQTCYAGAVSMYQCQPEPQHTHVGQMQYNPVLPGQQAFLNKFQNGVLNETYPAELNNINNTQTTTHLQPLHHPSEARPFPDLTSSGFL
# Summary of the method: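 Steps: seed HepG2-AhR-luc cells; allow 5 h at 37C; pin-transfer test compound or vehicle; incubate 24 h at 37C; add viability dye (30 min, 37C) and read fluorescence; add luciferase substrate (30 min, RT) and read luminescence.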
# [3] = qHTS assay to identify small molecule that activate the aryl hydrocarbon receptor (AhR) signaling pathway - cell viability counter screen (AID 743086); also: nearly all actives have a fitted effect of over 45% in size; also: potency is read from the fitted curve at half-maximal effect
# Summary of the method: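 HepG2-AhR-luc (HG2L7.5c1) cells, 4000/well, treated 24 h at 37 C with compound; viability measured as CellTiter-Fluor fluorescence after 30 min in the same wells as the luciferase read.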
# [4] = qHTS assay to identify small molecule antagonists of the peroxisome proliferator-activated receptor gamma (PPARg) signaling pathway - cell viability counter screen (AID 743194); also: nearly all actives have a fitted effect of over 55% in size; also: potency is read from the fitted curve at half-maximal effect
# Summary of the method: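 Cytotoxicity counter screen in PPARg-bla HEK293H cells, same wells as reporter assay. Compounds plus 50 nM rosiglitazone (final) for 17 h at 37 C, then viability read by CellTiter-Glo luminescence.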
# [5] = qHTS assay for small molecule agonists of the antioxidant response element (ARE) signaling pathway - cell viability counter screen (AID 743203; calls by dose curve; also: nearly all actives have a fitted effect of over 55% in size; also: potency is read from the fitted curve at half-maximal effect)
# Summary of the method: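 Viability counter screen: CellTiter-Glo luminescence, read after 30 min at room temperature, in ARE-bla HepG2 wells. Compound exposure lasted 16 h at 37C/5% CO2, following a 5 h pre-incubation of the cells after plating.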
# [6] = qHTS assay for small molecule activators of the heat shock response signaling pathway - cell viability counter screen (AID 743209); also: nearly all actives have a fitted effect of over 50% in size; also: potency is read from the fitted curve at half-maximal effect
# Summary of the method: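 Cytotoxicity counter screen run in the same wells as the heat-shock bla reporter assay: HeLa HSE-bla cells, 5 h compound exposure at 37 C, viability read by CellTiter-Glo luminescence.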
# [7] = qHTS assay for small molecule activators of the heat shock response signaling pathway (AID 743210; active = well fitted activation curve with a large enough effect in the signal ratio in the repeat runs, with a control signal flat, not every such curve was filed as active; the % refers to the signal ratio; also: potency is read from the fitted curve at half-maximal effect;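 as to activation: HeLa cells with beta-lactamase reporter driven by heat shock elements; series mostly up to about 63 µM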)
# Summary of the method: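 Beta-lactamase reporter read-out: FRET substrate fluorescence after 2.5 h at RT, following 5 h compound treatment at 37 C of HeLa cells carrying HSE-driven bla reporter; quantitative HTS format.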
# [8] = qHTS assay for small molecule agonists of the antioxidant response element (ARE) signaling pathway (AID 743202; active = well fitted activation curve with a large enough effect in the signal ratio in the repeat runs, not every such curve was filed as active; the % refers to the signal ratio; also: potency is read from the fitted curve at half-maximal effect)
# Summary of the method: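 HepG2 ARE-bla reporter line, 2,000 cells/well; 5 h preincubation 37 C/5% CO2; compound (DMSO) 16 h 37 C; B/G FRET substrate 2 h RT; fluorescence intensity.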
# [9] = molecular target: Peroxisome proliferator-activated receptor gamma (Homo sapiens) (UniProt P37231); assay: qHTS assay to identify small molecule agonists of the peroxisome proliferator-activated receptor gamma (PPARg) signaling pathway (AID 743094; active = well fitted activation curve with a large enough effect in the signal ratio in the repeat runs, not every such curve was filed as active; the % refers to the signal ratio)
# Peroxisome proliferator-activated receptor gamma (Homo sapiens), sequence (P37231 whole entry, looked up): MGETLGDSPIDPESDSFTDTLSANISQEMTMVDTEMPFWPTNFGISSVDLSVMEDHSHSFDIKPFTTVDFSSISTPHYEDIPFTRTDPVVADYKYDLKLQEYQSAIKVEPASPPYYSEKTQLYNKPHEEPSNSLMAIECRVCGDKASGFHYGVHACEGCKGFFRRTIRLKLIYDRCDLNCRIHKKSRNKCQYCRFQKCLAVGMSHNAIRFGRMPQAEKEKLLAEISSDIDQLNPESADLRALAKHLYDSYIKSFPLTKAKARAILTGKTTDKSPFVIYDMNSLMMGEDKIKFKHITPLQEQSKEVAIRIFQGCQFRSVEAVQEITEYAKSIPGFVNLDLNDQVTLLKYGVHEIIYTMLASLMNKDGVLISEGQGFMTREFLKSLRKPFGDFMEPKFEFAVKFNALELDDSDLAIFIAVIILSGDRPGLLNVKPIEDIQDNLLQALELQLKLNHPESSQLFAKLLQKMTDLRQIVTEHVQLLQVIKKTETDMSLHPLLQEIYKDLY
# Summary of the method: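 Agonist activity was taken from a beta-lactamase reporter (FRET substrate, 1 h at room temperature) in HEK293H cells carrying a PPARg UAS-bla construct. Compounds in DMSO were incubated 17 h at 37C after a 5 h cell pre-incubation.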
# [10] = molecular target: Peroxisome proliferator-activated receptor gamma (Homo sapiens) (UniProt P37231); assay: qHTS assay to identify small molecule antagonists of the peroxisome proliferator-activated receptor gamma (PPARg) signaling pathway (AID 743191; calls by dose curve; also: nearly all actives have a fitted effect of over 30% in size; also: potency is read from the fitted curve at half-maximal effect)
# Summary of the method: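 GeneBLAzer PPARg UAS-bla HEK293H cells, 5 h post-plating, exposed to compounds 17 h at 37C. LiveBLAzer B/G FRET substrate added for 1 h at room temperature; beta-lactamase reporter read by fluorescence intensity.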
SMILES,Potency [1],Potency [2],Potency [3],Potency [4],Potency [5],Potency [6],Potency [7],Potency [8],Potency [9],Potency [10]
Cc1cc(Cc2cc(C)cc(C(C)(C)C)c2O)c(O)c(C(C)(C)C)c1,54.8 µM (active) and 61.1 µM (active),inactive,inactive,12.4 µM (active) and 11 µM (active),17.3 µM (active) and 27.3 µM (active),11 µM (active) and 13.8 µM (active),,,,
CCCCCCC(O)CCCCCCCCCCC(=O)O (stereo unspecified),inactive,inactive,inactive,21.9 µM (active),,inactive,inactive,,,
CCOC(=O)C(C)C(C)=O (stereo unspecified),inactive,inactive,inactive,inactive,inactive,inactive,,inactive,,
NCCO,inactive,inactive,inactive,inactive,inactive,inactive,inactive,inactive,,
O=c1n(CC2CO2)c(=O)n(CC2CO2)c(=O)n1CC1CO1 (stereo unspecified),inactive and 34.2 µM (active),inactive,inactive,inactive,inactive,inactive,35.8 µM (active) and 43.6 µM (active),4.33 µM (active),,
Cc1occc(=O)c1OC(=O)C(C)C,inactive,inactive,inactive,inactive,inactive,inactive,inactive,,,
COc1ccc(CCN2CCC(Nc3nc4ccccc4n3Cc3ccc(F)cc3)CC2)cc1,26.6 µM (active) and 12.5 µM (active),inactive,23.7 µM (active) and 9.9 µM (active),4.46 µM (active) and 26.6 µM (active),6.25 µM (active) and 26.6 µM (active),17.8 µM (active) and inactive,inactive,,,
Cc1c(O)cccc1C(=O)N[C@@H](CSc1ccccc1)[C@H](O)CN1C[C@H]2CCCC[C@H]2C[C@H]1C(=O)NC(C)(C)C,7.5 µM (active) and 2.98 µM (active),inactive,13.3 µM (active) and 11.9 µM (active),21.3 µM (active) and 26.6 µM (active),15 µM (active) and 26.6 µM (active),inactive,,,,
O,inactive,inactive,inactive,inactive,inactive,inactive,,inactive,,
Cc1cc(OCCOCC[N+](C)(C)Cc2ccccc2)ccc1C(C)(C)CC(C)(C)C,26.6 µM (active) and 60.8 µM (active),inactive,29.8 µM (active) and 60.8 µM (active),15.4 µM (active) and 29.8 µM (active),19.2 µM (active) and 29.8 µM (active),38.7 µM (active),,,inactive,
O=C(O[C@@H]1Cc2c(O)cc(O)cc2O[C@@H]1c1cc(O)c(O)c(O)c1)c1cc(O)c(O)c(O)c1,30.7 µM (active) and 46.8 µM (active),inactive,34.4 µM (active) and 41.7 µM (active),inactive,inactive,inactive,inactive,,inactive,
CCCN[C@H]1CCc2nc(N)sc2C1,inactive,inactive,inactive,inactive,inactive,inactive,,inactive,,
CCC(C)(C)C(=O)O[C@H]1C[C@@H](C)C=C2C=C[C@H](C)[C@H](CC[C@@H]3C[C@@H](O)CC(=O)O3)[C@H]21,inactive,inactive,inactive,inactive,inactive,54.9 µM (active),,,inactive,
CCCCCCCCCCCCc1ccccc1O,30.2 µM (active) and 54.5 µM (active),inactive,inactive,48.3 µM (active) and 17.4 µM (active),60.3 µM (active) and 43.3 µM (active),17.2 µM (active) and 24.5 µM (active),,,,
COC(=O)[C@H]1[C@H]2C[C@@H]3c4[nH]c5cc(OC)ccc5c4CCN3C[C@H]2C[C@@H](OC(=O)c2cc(OC)c(OC)c(OC)c2)[C@@H]1OC,inactive,68.5 µM (active) and 39.7 µM (active),inactive,inactive,inactive,inactive,inactive,,,
CC(=O)O[C@]1(C(C)=O)CC[C@H]2[C@@H]3C[C@H](C)C4=CC(=O)CC[C@]4(C)[C@H]3CC[C@@]21C,inactive,inactive,inactive,inactive,inactive,inactive,,,,inactive
CC(C)(c1ccccc1)c1ccc(Nc2ccc(C(C)(C)c3ccccc3)cc2)cc1,inactive,inactive,inactive,inactive,inactive,inactive,,,,
Nc1nc(=S)c2[nH]cnc2[nH]1,inactive,inactive and 61.1 µM (active),inactive,2.98 µM (active),3.86 µM (active),inactive,inactive,4.73 µM (active),,inactive

SMILES,Potency [1],Potency [2],Potency [3],Potency [4],Potency [5],Potency [6],Potency [7],Potency [8],Potency [9],Potency [10]
CC(C)(C)NC(=O)[C@@H]1CN(Cc2cccnc2)CCN1C[C@@H](O)C[C@@H](Cc1ccccc1)C(=O)N[C@H]1c2ccccc2C[C@H]1O,26.6 µM (active),inactive,inactive,inactive,inactive,inactive,inactive,inactive,,
O=C(Nc1ccccc1SSc1ccccc1NC(=O)c1ccccc1)c1ccccc1,15.4 µM (active) and 48.6 µM (active),30.8 µM (active) and 34.4 µM (active),inactive,inactive,inactive,,,,,
c1ccc2c(c1)-c1cccc3c1c-2cc1ccccc13,inactive,8.43 µM (active) and 6.86 µM (active),inactive,inactive,inactive,inactive,,1.34 µM (active),,
CO[Si](OC)(OC)c1ccccc1,inactive,inactive,inactive,inactive,inactive,,inactive,,inactive,
CC(C)CCCCCCc1ccc(O)cc1,inactive and 31.2 µM (active),inactive,inactive,,inactive,39.6 µM (active) and 54.9 µM (active),,,inactive,
CNCCC(Oc1ccc(C(F)(F)F)cc1)c1ccccc1 (stereo unspecified),inactive and 47.9 µM (active),inactive,inactive and 60.3 µM (active),48.4 µM (active),17 µM (active),,,,,
Oc1c(Cl)cc(Cl)c(Cl)c1Cc1c(O)c(Cl)cc(Cl)c1Cl,6.09 µM (active),inactive,inactive,173 nM (active) and 977 nM (active) and 1.68 µM (active),24.3 µM (active) and 8.63 µM (active) and 8.41 µM (active),21.8 µM (active) and 21.9 µM (active) and inactive,,,,
c1cnc2cc3c(cc2n1)C1CNCC3C1,inactive,inactive,,inactive,inactive,inactive,inactive,inactive,inactive,inactive
CC(N)=O,inactive,inactive,inactive,,inactive,inactive,inactive,inactive,inactive,
N[C@@H]1CONC1=O,inactive,inactive,inactive,inactive,inactive,inactive,inactive,inactive,,
Oc1ccc(Cl)cc1Cc1cc(Cl)ccc1O,,inactive,inactive,11.2 µM (active) and 3.89 µM (active) and 16.8 µM (active),27.8 µM (active) and 54.5 µM (active),22.3 µM (active) and inactive,,,inactive,9.95 µM (active) and 26.6 µM (active)
CCN(CC)CCOc1ccc(/C(=C(\Cl)c2ccccc2)c2ccccc2)cc1,inactive and 27.9 µM (active),inactive,,17.7 µM (active),15.7 µM (active) and 29.8 µM (active),39.7 µM (active) and 29.8 µM (active),,,,
CC(C)(C)NCC(O)COc1ccccc1OCC1CCCO1 (stereo unspecified),,,,inactive,inactive,inactive,inactive,inactive,,inactive
BrC1CCC(Br)C(Br)CCC(Br)C(Br)CCC1Br (stereo unspecified),,inactive,inactive,16.5 µM (active),,inactive,,,inactive,
CCN(CC)C(=S)SSC(=S)N(CC)CC,86.3 nM (active) and 44.3 nM (active),inactive,,inactive,27.9 µM (active) and inactive,inactive,,77 nM (active) and inactive,,
O=C(O)CCc1ccccc1,,,inactive,inactive,,inactive,inactive,inactive,,
CC(COc1ccccc1)N(CCCl)Cc1ccccc1 (stereo unspecified),inactive,,inactive,,61.1 µM (active) and inactive,inactive,,,inactive,inactive
O=C1CC2(CCCC2)CC(=O)N1CCCCN1CCN(c2ncccn2)CC1,,,inactive,inactive,inactive,inactive,inactive,27.3 µM (active),,
